# Test results published in the supplement of paper PMC11732987, “Enantioselective OTUD7B fragment discovery through chemoproteomics screening and high-throughput optimisation” (Communications Chemistry, 2025).
# Unmarked numbers belong to inactive results.
# Assays:
# Assay in all cases: log2 ratio of Biotin-Ahx-Ub-VS probe labelling (fragment/DMSO); higher = less target engagement (more negative = stronger competition), active = hit call of the paper (q ≤ 0.05, log2 ratio ≤ -1)
# Conditions in all cases: compound concentration: 200 uM; treatment time: 3 h
# OTUD6B = target: T1, OTUD6B (UniProt Q8N6M0)
# T1 sequence (whole entry): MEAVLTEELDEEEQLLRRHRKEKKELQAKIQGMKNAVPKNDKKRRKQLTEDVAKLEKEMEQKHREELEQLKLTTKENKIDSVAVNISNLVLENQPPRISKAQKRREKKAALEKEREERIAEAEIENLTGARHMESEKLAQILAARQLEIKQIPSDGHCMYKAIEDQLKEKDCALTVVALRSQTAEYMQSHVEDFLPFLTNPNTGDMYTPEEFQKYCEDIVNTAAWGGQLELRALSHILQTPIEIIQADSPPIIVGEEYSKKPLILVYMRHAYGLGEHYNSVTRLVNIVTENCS
# Procedure, shortened: (§1)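 Each value is an average log2 ratio of fragment to vehicle, tested by unpaired t-test. The underlying Spectronaut label-free quantities were global-median-normalised, and only proteins with ≥2 unique peptides were included. Triplicate HEK293T lysate samples (495 µg) were exposed to fragment at 200 µM or vehicle for 3 h, then to Biotin-Ahx-Ub-VS at 0.5 µM final for 1 h, before NeutrAvidin enrichment of labelled DUBs, LysC and trypsin digestion, and diaPASEF LC-MS/MS.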
# OTUD7B = target: T2, OTUD7B (UniProt Q6GQQ9)
# T2 sequence (whole entry): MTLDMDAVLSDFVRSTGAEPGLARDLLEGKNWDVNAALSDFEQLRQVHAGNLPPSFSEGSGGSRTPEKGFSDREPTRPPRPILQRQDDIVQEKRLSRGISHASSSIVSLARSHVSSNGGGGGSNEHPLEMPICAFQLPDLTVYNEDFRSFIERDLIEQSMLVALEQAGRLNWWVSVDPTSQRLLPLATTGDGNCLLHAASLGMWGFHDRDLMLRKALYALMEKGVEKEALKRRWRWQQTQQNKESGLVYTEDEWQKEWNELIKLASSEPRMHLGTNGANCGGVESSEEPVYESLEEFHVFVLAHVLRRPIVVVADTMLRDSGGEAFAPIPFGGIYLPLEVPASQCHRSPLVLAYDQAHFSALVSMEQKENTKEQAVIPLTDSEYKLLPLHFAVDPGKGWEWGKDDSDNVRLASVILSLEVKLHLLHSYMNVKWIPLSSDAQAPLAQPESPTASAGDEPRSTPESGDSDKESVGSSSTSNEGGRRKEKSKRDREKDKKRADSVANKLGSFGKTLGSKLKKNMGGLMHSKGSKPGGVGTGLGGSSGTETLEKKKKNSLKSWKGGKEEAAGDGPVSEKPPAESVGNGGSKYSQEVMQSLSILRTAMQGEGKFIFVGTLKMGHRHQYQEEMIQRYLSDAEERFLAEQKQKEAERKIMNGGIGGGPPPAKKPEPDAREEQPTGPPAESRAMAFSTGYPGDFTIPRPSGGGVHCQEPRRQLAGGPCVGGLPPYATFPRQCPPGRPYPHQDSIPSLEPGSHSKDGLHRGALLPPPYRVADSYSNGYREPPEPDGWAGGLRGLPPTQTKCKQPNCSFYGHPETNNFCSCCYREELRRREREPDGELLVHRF
# Procedure, shortened: as §1
# PRPF8 = PRPF8 (UniProt Q6P2Q9)
# Procedure, shortened: as §1
# PSMD7 = target: T3, PSMD7 (UniProt P51665)
# T3 sequence (whole entry): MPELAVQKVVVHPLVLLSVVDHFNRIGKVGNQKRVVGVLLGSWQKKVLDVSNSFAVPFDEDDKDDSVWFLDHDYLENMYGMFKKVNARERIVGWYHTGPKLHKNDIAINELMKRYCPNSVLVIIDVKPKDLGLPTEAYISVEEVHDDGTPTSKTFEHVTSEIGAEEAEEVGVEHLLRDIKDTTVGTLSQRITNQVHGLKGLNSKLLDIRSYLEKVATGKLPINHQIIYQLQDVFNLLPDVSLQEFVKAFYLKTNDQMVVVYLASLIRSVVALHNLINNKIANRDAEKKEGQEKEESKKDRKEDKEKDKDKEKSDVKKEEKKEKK
# Procedure, shortened: as §1
# UCHL1 = UCHL1 (UniProt P09936)
# Procedure, shortened: as §1
# UCHL3 = target: T4, UCHL3 (UniProt P15374)
# T4 sequence (whole entry): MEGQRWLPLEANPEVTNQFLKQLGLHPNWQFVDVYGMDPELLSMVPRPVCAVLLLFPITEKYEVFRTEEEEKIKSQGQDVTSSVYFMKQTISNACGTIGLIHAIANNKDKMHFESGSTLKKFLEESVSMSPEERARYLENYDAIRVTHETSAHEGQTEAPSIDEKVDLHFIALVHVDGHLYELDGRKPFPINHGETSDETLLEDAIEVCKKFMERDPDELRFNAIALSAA
# Procedure, shortened: as §1
# UCHL5 = target: T5, UCHL5 (UniProt Q9Y5K5)
# T5 sequence (whole entry): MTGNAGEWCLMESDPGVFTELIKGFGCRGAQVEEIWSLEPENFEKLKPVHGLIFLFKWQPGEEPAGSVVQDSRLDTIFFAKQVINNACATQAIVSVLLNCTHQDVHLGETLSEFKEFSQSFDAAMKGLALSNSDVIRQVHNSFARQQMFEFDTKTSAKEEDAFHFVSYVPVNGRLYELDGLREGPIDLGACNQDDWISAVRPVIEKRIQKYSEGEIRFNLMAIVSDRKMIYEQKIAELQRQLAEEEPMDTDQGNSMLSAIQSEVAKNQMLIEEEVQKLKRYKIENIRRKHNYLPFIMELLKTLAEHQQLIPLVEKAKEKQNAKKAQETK
# Procedure, shortened: as §1
# USP10 = USP10 (UniProt Q14694)
# Procedure, shortened: as §1
# USP15 = target: T6, USP15 (UniProt Q9Y4E8)
# T6 sequence (whole entry): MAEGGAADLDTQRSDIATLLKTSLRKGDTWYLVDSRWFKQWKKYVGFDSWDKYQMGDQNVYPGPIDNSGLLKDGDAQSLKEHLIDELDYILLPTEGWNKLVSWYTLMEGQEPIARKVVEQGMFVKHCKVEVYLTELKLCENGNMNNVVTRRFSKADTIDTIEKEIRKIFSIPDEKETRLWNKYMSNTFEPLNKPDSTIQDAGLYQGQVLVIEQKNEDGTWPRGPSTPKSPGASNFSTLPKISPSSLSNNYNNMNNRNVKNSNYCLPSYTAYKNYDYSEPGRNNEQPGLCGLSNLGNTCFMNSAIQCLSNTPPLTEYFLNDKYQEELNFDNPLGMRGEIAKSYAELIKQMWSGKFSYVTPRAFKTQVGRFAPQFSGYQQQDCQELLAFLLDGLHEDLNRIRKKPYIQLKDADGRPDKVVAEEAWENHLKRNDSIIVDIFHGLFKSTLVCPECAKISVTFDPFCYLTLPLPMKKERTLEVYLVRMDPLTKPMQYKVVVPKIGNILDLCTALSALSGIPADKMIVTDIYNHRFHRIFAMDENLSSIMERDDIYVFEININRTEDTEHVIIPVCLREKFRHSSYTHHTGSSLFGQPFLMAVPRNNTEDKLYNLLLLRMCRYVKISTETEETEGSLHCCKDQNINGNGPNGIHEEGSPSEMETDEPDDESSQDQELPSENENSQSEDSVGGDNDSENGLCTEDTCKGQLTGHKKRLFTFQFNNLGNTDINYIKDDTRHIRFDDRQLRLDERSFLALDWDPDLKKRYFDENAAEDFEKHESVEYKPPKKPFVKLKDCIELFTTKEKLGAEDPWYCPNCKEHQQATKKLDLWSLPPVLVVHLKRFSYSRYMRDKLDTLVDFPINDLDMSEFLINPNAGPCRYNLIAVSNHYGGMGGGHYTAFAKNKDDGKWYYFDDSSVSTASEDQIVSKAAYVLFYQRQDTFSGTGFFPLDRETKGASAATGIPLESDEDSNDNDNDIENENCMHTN
# Procedure, shortened: as §1
# USP16 = USP16 (UniProt Q9Y5T5)
# Procedure, shortened: as §1
# Chain of USP10 (Q14694 whole entry): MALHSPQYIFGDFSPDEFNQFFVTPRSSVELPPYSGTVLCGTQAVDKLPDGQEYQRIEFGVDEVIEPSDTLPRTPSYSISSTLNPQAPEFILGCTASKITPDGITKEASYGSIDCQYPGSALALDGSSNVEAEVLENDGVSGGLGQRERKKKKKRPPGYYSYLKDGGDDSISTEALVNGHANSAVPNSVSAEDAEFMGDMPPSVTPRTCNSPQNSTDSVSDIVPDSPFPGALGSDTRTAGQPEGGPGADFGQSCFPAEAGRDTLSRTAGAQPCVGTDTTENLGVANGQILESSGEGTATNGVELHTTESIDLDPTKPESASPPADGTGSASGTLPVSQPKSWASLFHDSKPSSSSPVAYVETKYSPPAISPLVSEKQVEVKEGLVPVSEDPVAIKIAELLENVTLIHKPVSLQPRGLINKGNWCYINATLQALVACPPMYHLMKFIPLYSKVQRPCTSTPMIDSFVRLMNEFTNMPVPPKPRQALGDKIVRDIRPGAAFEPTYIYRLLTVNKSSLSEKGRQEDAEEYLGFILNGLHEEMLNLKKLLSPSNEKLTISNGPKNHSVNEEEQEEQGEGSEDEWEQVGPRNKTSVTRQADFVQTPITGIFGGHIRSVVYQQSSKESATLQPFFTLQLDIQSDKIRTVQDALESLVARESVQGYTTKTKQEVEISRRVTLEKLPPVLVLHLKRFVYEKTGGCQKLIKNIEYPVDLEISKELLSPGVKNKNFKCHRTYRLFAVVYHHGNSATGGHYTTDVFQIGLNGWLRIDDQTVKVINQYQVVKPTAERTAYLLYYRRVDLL
# Chain of USP16 (Q9Y5T5 whole entry, looked up): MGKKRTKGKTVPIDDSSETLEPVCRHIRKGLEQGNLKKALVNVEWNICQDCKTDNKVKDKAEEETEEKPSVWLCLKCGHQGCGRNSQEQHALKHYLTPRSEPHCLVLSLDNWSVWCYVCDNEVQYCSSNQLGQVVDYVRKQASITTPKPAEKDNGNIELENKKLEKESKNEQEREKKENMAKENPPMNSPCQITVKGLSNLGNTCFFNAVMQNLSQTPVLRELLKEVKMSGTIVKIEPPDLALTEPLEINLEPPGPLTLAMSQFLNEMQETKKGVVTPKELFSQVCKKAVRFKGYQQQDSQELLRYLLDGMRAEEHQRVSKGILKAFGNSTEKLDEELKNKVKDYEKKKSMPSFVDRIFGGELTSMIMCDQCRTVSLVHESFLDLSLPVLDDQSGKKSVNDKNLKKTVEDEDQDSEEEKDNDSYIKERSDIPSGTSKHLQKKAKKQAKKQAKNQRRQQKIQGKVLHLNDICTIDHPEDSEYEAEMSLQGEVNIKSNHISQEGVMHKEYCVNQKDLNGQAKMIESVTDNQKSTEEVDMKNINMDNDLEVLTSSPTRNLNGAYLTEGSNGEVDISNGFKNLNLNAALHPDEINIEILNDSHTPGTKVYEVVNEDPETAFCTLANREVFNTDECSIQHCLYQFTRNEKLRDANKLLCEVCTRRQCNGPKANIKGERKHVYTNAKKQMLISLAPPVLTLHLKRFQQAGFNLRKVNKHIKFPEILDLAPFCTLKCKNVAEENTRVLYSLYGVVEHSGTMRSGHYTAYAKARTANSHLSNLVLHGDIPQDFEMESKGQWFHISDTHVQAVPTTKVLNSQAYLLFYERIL
# Chain of UCHL1 (P09936 whole entry, looked up): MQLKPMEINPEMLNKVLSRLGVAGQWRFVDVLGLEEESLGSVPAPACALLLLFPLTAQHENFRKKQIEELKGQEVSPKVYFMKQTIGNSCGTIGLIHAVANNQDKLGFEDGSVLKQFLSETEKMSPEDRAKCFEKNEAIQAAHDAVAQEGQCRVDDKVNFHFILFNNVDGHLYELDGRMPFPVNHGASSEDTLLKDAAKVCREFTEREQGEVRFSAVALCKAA
smiles,measurement,setting,value
O=C(CCl)NC1CCCCNC1=O (stereo not given),log2 ratio of Biotin-Ahx-Ub-VS probe labelling,OTUD6B,-0.522
same,log2 ratio of Biotin-Ahx-Ub-VS probe labelling,OTUD7B,-0.212
same,log2 ratio of Biotin-Ahx-Ub-VS probe labelling,PRPF8,-0.0633
same,log2 ratio of Biotin-Ahx-Ub-VS probe labelling,PSMD7,-0.0971
same,log2 ratio of Biotin-Ahx-Ub-VS probe labelling,UCHL1,-1.46 (active)
same,log2 ratio of Biotin-Ahx-Ub-VS probe labelling,UCHL3,0.241
same,log2 ratio of Biotin-Ahx-Ub-VS probe labelling,UCHL5,-0.137
same,log2 ratio of Biotin-Ahx-Ub-VS probe labelling,USP10,-0.269
same,log2 ratio of Biotin-Ahx-Ub-VS probe labelling,USP15,-0.252
same,log2 ratio of Biotin-Ahx-Ub-VS probe labelling,USP16,-0.792
